The panel holds about 83,000 compounds, 20% with a hit somewhere; the sample as a whole holds those more often.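 96-well plates, one dose, 48 hours. Percent growth reported; active if below 10.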 A number with no mark means an inactive call. Activity calls are given as the source filed them.
Key:
Assay in all cases: NCI-60 one-dose screen, 48 h (100 = growth as untreated, 0 = no growth, -100 = all killed)
Conditions in all cases: 10 µM unless noted
[1] = tested on: NCI-H23 lung
[2] = tested on: NCI-H226 lung
[3] = tested on: NCI-H322M lung
[4] = tested on: HOP-62 NSCLC
[5] = tested on: NCI-H460 lung
[6] = tested on: HOP-92 NSCLC
[7] = tested on: NCI-H522 lung
[8] = tested on: A549/ATCC NSCLC
[9] = tested on: 786-0 renal
[10] = tested on: COLO 205 colon

## CCCCCN1C=C/C(=C\C(=O)N(C)c2ccccc2Br)c2ccccc21
[1]
  growth: 77.8%
[2]
  growth: 89.8%
[3]
  growth: 108%
[4]
  growth: 95.3%
[5]
  growth: 101%
[6]
  growth: 94.7%
[7]
  growth: 78.2%
[8]
  growth: 90.9%
[9]
  growth: 94.1%
[10]
  growth: 105%

## C=C(CBr)[C@@H]1CC[C@]2(COC(C)=O)CC[C@]3(C)[C@H](CC[C@@H]4[C@@]5(C)CCCNC(C)(C)[C@@H]5CC[C@]43C)[C@@H]12
[1]
  growth: 37.7%
[2]
  growth: 76.9%
[3]
  growth: 83.1%
[4]
  growth: 67.9%
[5]
  growth: 17%
[6]
  growth: 39.3%
[7]
  growth: 31.1%
[8]
  growth: 34.4%
[9]
  growth: 45.7%
[10]
  growth: 48.1%

## COc1ccc(C(=O)c2cc(C)c(OC)c(C)c2)c(OC)c1OC(=O)C(Cl)Cl
[1]
  growth: 29.2%
[2]
  growth: 6.91% (active)
[3]
  growth: 42.8%
[4]
  growth: 17.4%
[5]
  growth: 2.25% (active)
[6]
  growth: 21.7%
[7]
  growth: -10.8% (active)
[8]
  growth: 11%
[9]
  growth: 13.1%
[10]
  growth: 73.5%

## N=C1C(c2nc3ccccc3s2)=C(O)CN1c1cc(Cl)cc(Cl)c1
[1]
  growth: 88.6%
[2]
  growth: 102%
[3]
  growth: 89.1%
[4]
  growth: 62.2%
[5]
  growth: 67.5%
[6]
  growth: -15.8% (active)
[7]
  growth: 86.5%
[8]
  growth: 71.4%
[9]
  growth: 71.1%
[10]
  growth: 90.6%

## Cn1cc(-c2nc(-c3c[nH]c4c(Cl)nccc34)cs2)c2cc(Br)ccc21
[1]
  growth: 99.8%
[2]
  growth: 81.4%
[3]
  growth: 93.2%
[4]
  growth: 82%
[5]
  growth: 80.2%
[6]
  growth: 91.2%
[7]
  growth: 78.7%
[8]
  growth: 66.6%
[9]
  growth: 84.6%
[10]
  growth: 90.4%

## Cc1ccc(S(=O)(=O)Nn2c3c(cc(-c4nc5ccccc5s4)c2=O)CCCCCC3)cc1
[1]
  growth: 94.8%
[2]
  growth: 76.6%
[3]
  growth: 100%
[4]
  growth: 94.9%
[5]
  growth: 104%
[6]
  growth: 85.4%
[7]
  growth: 89.1%
[8]
  growth: 101%
[9]
  growth: 101%
[10]
  growth: 119%

## COc1ccc2c(c1)C(=O)CC(c1ccccc1OC)O2 (stereo not given)
[1]
  growth: 86.9%
[2]
  growth: 93.8%
[3]
  growth: 104%
[4]
  growth: 92.6%
[5]
  growth: 100%
[6]
  growth: 94.3%
[7]
  growth: 93%
[8]
  growth: 96%
[9]
  growth: 104%
[10]
  growth: 109%

## O=C1c2ccccc2CCC12OC2c1cn(-c2ccccc2)nc1-c1ccc(Cl)cc1 (stereo not given)
[1]
  growth: 103%
[2]
  growth: 75.1%
[3]
  growth: 99.6%
[4]
  growth: 108%
[5]
  growth: 58.9%
[6]
  growth: 40.5%
[7]
  growth: 87.1%
[8]
  growth: 92.7%
[9]
  growth: 115%
[10]
  growth: 93.9%

## Cc1nc(N)nc(N[C@@H](C)c2nc3cccc(NCc4ccc(C(=O)NO)cc4)c3c(=O)n2-c2ccccc2)n1
[1]
  growth: 63.9%
[2]
  growth: 81%
[3]
  growth: 80.1%
[4]
  growth: 75.1%
[5]
  growth: 76.3%
[6]
  growth: 50.1%
[7]
  growth: 35.3%
[8]
  growth: 90.5%
[9]
  growth: 93.9%
[10]
  growth: 47.3%

## COc1cc(/C(C)=C(\c2ccc(Cl)cc2)c2ccc(OCCN3CCCC3)cc2)ccc1F
[1]
  growth: 67.4%
[2]
  growth: 87.8%
[3]
  growth: 71%
[4]
  growth: 87.2%
[5]
  growth: 6.04% (active)
[6]
  growth: 52.4%
[7]
  growth: 80%
[8]
  growth: 57.1%
[9]
  growth: 71.4%
[10]
  growth: 16.3%

## Cn1cc(CC2CC(=O)N(c3ccccc3)C2=O)sc1=NC(=O)c1ccccc1 (stereo not given)
[1]
  growth: 95.8%
[2]
  growth: 97.5%
[3]
  growth: 92.5%
[4]
  growth: 92.9%
[5]
  growth: 106%
[6]
  growth: 85.1%
[7]
  growth: 92.8%
[8]
  growth: 101%
[9]
  growth: 94.4%
[10]
  growth: 111%

## Oc1ccc(C2c3ccccc3Oc3ccccc32)c2cccnc12
[1]
  growth: 30.3%
[2]
  growth: 4.5% (active)
[3]
  growth: 24.3%
[4]
  growth: 19.8%
[5]
  growth: 2.23% (active)
[6]
  growth: 43.1%
[7]
  growth: 25%
[8]
  growth: 12.2%
[9]
  growth: -18.4% (active)
[10]
  growth: 34.8%

## COc1ccc(-c2nc(S(=O)(=O)c3ccccc3)c(S(=O)CC(=O)N3CCC(C)CC3)o2)cc1 (stereo not given)
[1]
  growth: 54.1%
[2]
  growth: 80.3%
[3]
  growth: 73.2%
[4]
  growth: 76.6%
[5]
  growth: 80.4%
[6]
  growth: -22.6% (active)
[7]
  growth: -86.6% (active)
[8]
  growth: 77.4%
[9]
  growth: 10.3%
[10]
  growth: 48.7%

## CCCCCN1C=C/C(=C\C(=O)N(C)c2ccc(Oc3ccccc3)cc2)c2ccccc21
[1]
  growth: 68.4%
[2]
  growth: 79.1%
[3]
  growth: 89.8%
[4]
  growth: 87.4%
[5]
  growth: 92%
[6]
  growth: 47.7%
[7]
  growth: 61.1%
[8]
  growth: 82.3%
[9]
  growth: 89.7%
[10]
  growth: 81.6%

## O=S(=O)(NCCNc1nccc(-c2c(-c3cccc(O)c3)nc3occn23)n1)c1ccc(C(F)(F)F)cc1
[1]
  growth: 102%
[2]
  growth: 106%
[3]
  growth: 108%
[4]
  growth: 107%
[5]
  growth: 94.9%
[6]
  growth: 92.6%
[7]
  growth: 94.6%
[8]
  growth: 94.8%
[9]
  growth: 101%
[10]
  growth: 44.1%

## Clc1ccc(-c2ccc(CNCC3CCNCC3)o2)c(-c2ccccc2)c1
[1]
  growth: -39.8% (active)
[2]
  growth: -12.1% (active)
[3]
  growth: -25.7% (active)
[4]
  growth: -78.3% (active)
[5]
  growth: -86.7% (active)
[6]
  growth: -39.3% (active)
[7]
  growth: -70.7% (active)
[8]
  growth: -79.5% (active)
[9]
  growth: -90.2% (active)
[10]
  growth: -76.3% (active)

Source: PubChem BioAssay (NCI)
